Results: PubChem BioAssay (NCATS)
Inconclusive results are not listed. Active and inactive are the calls of the source. Unless noted, the call rests on the fitted dose curve; in most records, active means well fitted curve in the direction sought with a large enough effect; inconclusive means small, poorly fitted or top-dose-only effect, or another doubt; inactive means no such curve, though single readings can be large; an effect the other way counts as inactive or inconclusive.

What was measured:
[1] = Cell Viability - BJ (AID 421; calls by dose curve;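 further: potency means the concentration at half of the fitted maximal effect; cells exposed to compound for 40 hours at 37 °C before readout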); conditions: BJ fibroblast viability, qHTS
In short: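 Luminescent ATP signal (CellTiter-Glo, 20 min at room temperature) served as the read-out of viable BJ cells after 40 hours of compound treatment. Responses were scaled between DMSO and 100 uM tamoxifen, and AC50 values were obtained by Hill modeling.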

[2] = Cell Viability - Jurkat (AID 426;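 active means dose-dependent loss of cell ATP signal giving a full or clear fitted curve, ranked by lower potency value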;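 further: potency means the concentration at half of the fitted maximal effect; cells exposed to compound for 40 hours at 37 °C before ATP read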); conditions: qHTS
In short: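 Cytotoxicity was scored as loss of cellular ATP, measured by luciferase-based luminescence, in Jurkat clone E6-1 cells after 40 h compound treatment; tamoxifen and doxorubicin served as positive controls.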

[3] = Cell Viability - Hek293 (AID 427;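 active means compounds whose dose-response curve shows a full or clear partial loss of cell viability, called from curve shape rather than a numeric limit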;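 further: potency means the concentration at half of the fitted maximal effect; cells exposed to compound for 40 hours at 37 °C before reading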); conditions: qHTS
In short: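 Luminescent ATP read-out (CellTiter-Glo, 20 min RT) after 40 hr compound exposure at 37 °C in complete medium. Signal normalized to DMSO (basal) and 100 uM tamoxifen (100% inhibition); concentration-response fitted with the standard Hill equation to give AC50.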

[4] = Cell Viability - HepG2 (AID 433; calls by dose curve;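 further: potency means the concentration at half of the fitted maximal effect; potency for ATP loss meaning cytotoxicity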); conditions: qHTS
In short: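 Read-out is luciferase-based quantitation of cellular ATP as a measure of viable HepG2 cells after 40 h treatment at 37 °C. Signal decrease is scaled between DMSO-only and 100 uM tamoxifen controls, with AC50 fitted by the Hill equation.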

[5] = Cell Viability - MRC5 (AID 434; calls by dose curve;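 further: potency means the concentration at half of the fitted maximal effect; cells exposed to compound for 40 hours at 37 °C; potency reflects cytotoxicity seen as loss of intracellular ATP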); conditions: MRC5 lung fibroblast viability, qHTS
In short: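 ATP luminescence read-out (CellTiter-Glo, 20 min RT) after 40 hr, 37 °C compound exposure of 1500 MRC5 cells/well. Data normalized to DMSO (basal) and 100 uM tamoxifen (100% inhibition); AC50 from standard Hill equation.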

[6] = Cell Viability - SK-N-SH (AID 435; calls by dose curve;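 further: potency means the concentration at half of the fitted maximal effect; compound exposure lasted 40 h at 37 °C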); conditions: SK-N-SH neuroblastoma cell viability qHTS
In short: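 Luminescent ATP signal served as the viability read-out after 40 hours of compound treatment of human neuroblastoma SK-N-SH cells. Concentration-response data, scaled between DMSO and 100 uM tamoxifen, gave AC50 values by standard Hill modeling.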

[7] = Cell Viability - N2a (AID 540); conditions: N2a mouse neuroblastoma cell viability; activity change, negative = cytotoxicity: at 92.2 µM (top of the series);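 further: cells exposed to compound for 40 h at 37 °C; plate controls were DMSO alone for no effect and tamoxifen control for full effect; nearly all actives have a fitted effect of over 45% in size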
In short: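 In this qHTS cytotoxicity screen, ATP-dependent luciferase luminescence reports viable N2a cells after a 40 hr compound exposure in complete culture medium. Potencies are AC50 values from standard Hill equation fits.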

[8] = Cell Viability - NIH 3T3 (AID 541); conditions: NIH 3T3 cell viability, qHTS; activity change, negative = cytotoxicity: at 92.2 µM (top of the series);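 further: plate controls were DMSO alone for no effect and tamoxifen positive control for full effect; nearly all actives have a fitted effect of over 25% in size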
In short: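 In this cytotoxicity screen, acute toxicity is scored as an ATP drop measured by CellTiter-Glo in NIH 3T3 fibroblasts following a 40 hr, 37 °C incubation with compound.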

[9] = Cell Viability - HUV-EC-C (AID 542); further: on the % scale 0 is the no-effect control and ±100 the full control effect; nearly all actives have a fitted effect of over 35% in size
In short: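 Concentration-dependent ATP loss in HUV-EC-C cells is the measure. Exposure lasts 40 hr at 37 °C; luminescence follows CellTiter-Glo addition, and Hill fits give AC50.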

[10] = Cell Viability - H-4-II-E (AID 543); further: on the % scale 0 is the no-effect control and ±100 the full control effect; nearly all actives have a fitted effect of over 35% in size
In short: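 AC50 from Hill-modelled qHTS concentration-response curves. H-4-II-E rat hepatoma cells in complete medium, 40 hr exposure at 37 °C, viability by CellTiter-Glo ATP luminescence.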

[11] = Cell Viability - SH-SY5Y (AID 544); conditions: SH-SY5Y neuroblastoma cell viability; viability change, negative = cytotoxic: at 92.2 µM (top of the series); further: nearly all actives have a fitted effect of over 55% in size
In short: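 Quantitative HTS in SH-SY5Y neuroblastoma cells, 40 hr treatment at 37 °C, ATP content by luciferase luminescence; AC50 from Hill fits.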

[12] = Cell Viability - Mesenchymal (AID 546); conditions: mesenchymal cells viability, qHTS; activity change, negative = cytotoxicity: at 91.7 µM (top of the series);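 further: cells exposed to compound for 40 hours before reading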
In short: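 Human renal mesenchymal cells (glomerulus-derived), 1000 cells/well, 5 hr 37 °C pre-incubation; compound 40 hr, 37 °C; CellTiter-Glo, 20 min RT; luminescence; AC50 via Hill equation.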

[13] = Cellular Toxicity (caspase-3) HepG2 (AID 654);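 further: cells exposed to compound for 16 hours before reading; 0% = DMSO alone and 100% = caspase signal from 100 µM tamoxifen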
In short: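 Concentration-response AC50 values reflect caspase-3/7 induction in HepG2 cells after 16 hours of compound exposure, quantified by luminescence from liberated aminoluciferin and referenced to 100 uM tamoxifen as full stimulation.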

[14] = Cellular Toxicity (caspase-3) Jurkat (AID 655); conditions: Jurkat caspase-3 activation, luminescence; caspase-3 activation: at 92.2 µM (top of the series), DMSO = 0%, tamoxifen = 100%;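 further: cells exposed to compound for 16 h at 37 °C before reading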
In short: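 5000 Jurkat cells/well; compound 16 hr, 37 °C; Caspase-Glo 3/7 added, 20 min RT; luminescence read. Norm: DMSO = 0%, tamoxifen 100 uM = 100%. AC50, Hill model.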

[15] = Cellular Toxicity (caspase-3) HUV-EC-C (AID 656)
In short: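 qHTS; HUV-EC-C, 1000 cells/well; 5 hr settle, 16 hr cmpd, 37°C; Caspase-Glo 3/7, 20 min RT; luminescence. Norm: DMSO = 0%, tamoxifen 100 uM = 100%. Hill-fit AC50.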

[16] = Cellular Toxicity (caspase-3) SHSY5Y (AID 657)
In short: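 qHTS, SH-SY5Y, 1500 cells/well, 5 h pre-incubation 37 °C; compound 16 h 37 °C; Caspase-Glo 3/7 1 h RT; luminescence. Norm.: DMSO = 0, 10 uM staurosporine = 100%. Hill fit → AC50.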

[17] = Cellular Toxicity (caspase-3) BJ (AID 658); conditions: Potency: caspase-3 activation;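 further: 0% = DMSO basal and 100% = 10 µM staurosporine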
In short: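 qHTS, BJ fibroblasts, 1000 cells/well; 5 hr preincubation, 16 hr compound, 37 °C; Caspase-Glo 3/7 reagent, 1 hr RT; luminescence. DMSO = 0%, 10 uM staurosporine = 100%. Hill-equation AC50.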

[18] = Cellular Toxicity (caspase-3) MRC-5 (AID 659);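 further: 0% = DMSO basal and 100% = 10 µM staurosporine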
In short: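 MRC-5 fibroblasts, 1500/well; 16 h cpd, 37 °C; Caspase-Glo 3/7, 1 h RT; lumi read. Norm: DMSO = 0%, 10 uM staurosporine = 100%. Hill-fit AC50 from qHTS conc-response.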

[19] = Cellular Toxicity (caspase-3) Mesangial (AID 660);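 further: combined caspase 3 and 7 activity read by Caspase-Glo luminescence; cells exposed to compound for 16 h before the caspase read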
In short: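 AC50 values come from Hill-equation fits of caspase 3/7 activation, measured as Caspase-Glo luminescence in human glomerular mesangial cells exposed to compound for 16 h at 37 °C; 100% set by 100 uM tamoxifen.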

[20] = Cellular Toxicity (caspase-3) SK-N-SH (AID 661);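 further: 0% = DMSO basal and 100% = 10 µM staurosporine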
In short: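 Apoptosis readout in SK-N-SH neuroblastoma: Caspase-Glo 3/7 luminescence following 16 hr treatment in complete culture medium. Normalization used DMSO and 10 uM staurosporine controls.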

[21] = Cellular Toxicity (caspase-3) H-4-II-E (AID 663); conditions: Potency: caspase-3 activation;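 further: cells exposed to compound for 16 hr before readout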
In short: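 H-4-II-E rat hepatoma, 1500 cells/well, 5 hr settle at 37 °C; compound 16 hr, 37 °C, complete medium; Caspase-Glo 3/7, 20 min RT; luminescence. DMSO = 0%, 100 uM tamoxifen = 100%; Hill-equation AC50.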

[22] = Cellular Toxicity (caspase-3) Hek293 (AID 664); conditions: HEK293 caspase-3 activation, DMSO = 0%, 100 µM tamoxifen = 100%; at 92.2 µM (top of the series);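 further: cells exposed to compound for 16 h at 37 °C before readout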
In short: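 Apoptosis readout: Caspase-Glo 3/7 signal in human HEK293 cells following 16-hour compound incubation. Responses scaled between DMSO baseline and 100 uM tamoxifen.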

[23] = Cellular Toxicity (caspase-3) N2a (AID 665);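 further: compound exposure lasted 16 h at 37 °C before readout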
In short: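 Concentration-response qHTS: compound-induced caspase-3/7 luminescence in N2a cells (16 h, 37 °C), relative to DMSO and 10 uM staurosporine controls; AC50 obtained using the standard Hill equation.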

[24] = Cellular Toxicity (caspase-3) Renal Proximal Tubule (AID 667); conditions: Potency: caspase-3 activation;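 further: cells exposed to compound for 16 hours at 37 °C before detection; 0% = DMSO basal and 100% = 10 µM staurosporine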
In short: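 AC50 derived by standard Hill fit of concentration-response data, normalized between DMSO basal and 10 uM staurosporine as 100% stimulation. Cells: primary rat kidney proximal tubule, 16 h treatment at 37 °C.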

[25] = MultiTox-Fluor Cytotoxicity Assay - LYMP1-001 - Dead Cells (AID 946);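 further: 0% = DMSO and 100% = tetraoctylammonium bromide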
In short: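 AC50 from Hill fit of concentration-response; data normalized to DMSO (basal) and 15 uM tetraoctylammonium bromide (100%). LYMP1-001 lymphoblastoid cells, 2500/well, 16 hr compound at 37 C; dead-cell protease fluorescence, Ex/Em 485/520.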

[26] = MultiTox-Fluor Cytotoxicity Assay - LYMP1-001 - Live Cells (AID 947);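 further: 0% = DMSO only and full inhibition = tetraoctylammonium bromide control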
[27] = Cell Viability - LYMP1-002 - Assay at 16 hr (AID 948);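 further: 0% = DMSO alone and full effect = 92 µM tetraoctylammonium bromide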
In short: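 Seed 2500 LYMP1-002 cells per well in complete medium and hold 5 hr at 37 C. Add compound across a concentration series and incubate 16 hr at 37 C. Add CellTiter-Glo, wait 30 min at room temperature, read luminescence.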

[28] = MultiTox-Fluor Cytotoxicity Assay - LYMP1-002 - Live Cells (AID 955); further: on the % scale 0 is the no-effect control and ±100 the full control effect
In short: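 In this qHTS viability format, lymphoblastoid cells (LYMP1-002, human) received compound for 16 hr at 37 C. Fluorogenic GF-AFC cleavage by viable cells was detected at 405/510 nm after 1 h at room temperature.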

[29] = MultiTox-Fluor Cytotoxicity Assay - LYMP1-003 - Dead Cells (AID 961);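 further: 0% = DMSO and 100% = tetraoctylammonium bromide; nearly all actives have a fitted effect of over 70% in size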
In short: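 Human lymphoblastoid LYMP1-003 cells (2500/well) were treated with compounds for 16 hr at 37 C in complete medium. Dead-cell protease release was read by bis-AAF-R110 fluorescence (Ex/Em 485/520). AC50 came from Hill fits, normalized to DMSO and 15 uM tetraoctylammonium bromide.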

[30] = MultiTox-Fluor Cytotoxicity Assay - LYMP1-003 - Live Cells (AID 962);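 further: 0% = DMSO only and full loss = 92 µM tetraoctylammonium bromide; cytotoxic hits lower the live-cell protease signal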
In short: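 Human lymphoblastoid line LYMP1-003 in complete culture medium, treated 16 hr with titrated compounds. Viable cells quantified via cell-permeant GF-AFC substrate fluorescence; AC50 derived by Hill fitting.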

[31] = Cell Viability - LYMP1-003 - Assay at 24 hr (AID 963);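 further: plate controls were DMSO only for no effect and tetraoctylammonium bromide positive control for full effect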
In short: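 The lymphoblastoid line was treated with titrated compounds for 24 hours, and viable cell number estimated from luciferase-based ATP luminescence.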

[32] = Cell Viability - LYMP1-003 - Assay at 40 hr (AID 964); further: on the % scale 0 is the no-effect control and ±100 the full control effect; nearly all actives have a fitted effect of over 60% in size
In short: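 Acute toxicity is scored as a concentration-dependent loss of intracellular ATP in LYMP1-003 cells (2500/well, complete medium) after 40 hr at 37 C, measured by CellTiter-Glo luminescence; AC50 values derive from standard Hill modelling.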

[33] = Cell Viability - LYMP2-003 (AID 965);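 further: cells exposed to compounds for 24 h before reading; 0% = DMSO only and full effect = 92 µM tetraoctylammonium bromide; nearly all actives have a fitted effect of over 50% in size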
In short: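 Seed 2500 lymphoblastoid cells/well; incubate 5 hr, 37 C; add compounds; incubate 24 hr, 37 C; add CellTiter-Glo, 30 min RT; read luminescence. AC50 from Hill fit.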

O=C(O)c1cc(N=Nc2ccc([N+](=O)[O-])cc2)ccc1O
inactive: Potency [1] > 92 µM | Potency [2] > 92 µM | Potency [3] > 92 µM | Potency [4] > 92 µM | Potency [5] > 92 µM | Potency [6] > 92 µM | activity change, negative = cytotoxicity [7] -5.65% | activity change, negative = cytotoxicity [8] -24.1% | Potency [9] | Potency [10] | Potency [11] | Potency [12] | Potency [13] | Potency [14] | Potency [15] | Potency [16] | Potency [17] | outcome [18] | outcome [19] | outcome [20] | Potency [21] | caspase-3 activation [22] -10.9% | outcome [23] | Potency [24] | Potency [25] | Potency [26] | Potency [27] | outcome [28] | Potency [29] | Potency [30] | Potency [31] | Potency [32] | Potency [33]
